# Source: the antibiotic and cytotoxicity screens of Wong et al. (2023)
# Hit rate of the full screen: of about 39,000 compounds, about 3,300 (8.5%) were called active. This excerpt belongs to a sample that is enriched for actives.
# System: HepG2
# Assay: cytotoxicity call (relative viability < 0.9)
# Details: 10 µM
row,Compound,cytotoxicity call
1,C[C@H]1CN([C@@H](C)CO)C(=O)Cc2cc(NC(=O)Nc3ccc(F)cc3)ccc2O[C@@H]1CN(C)Cc1ccc(C(F)(F)F)cc1,inactive
2,COc1ccc2c(c(Br)c(C(=O)O)n2CCCOc2cccc3ccccc23)c1-c1ccccc1C,inactive
3,CCNc1nc(NCC)nc(C(=O)OCCO)n1,active
4,C[C@@H]1CN([C@H](C)CO)C(=O)c2cccc(NC(=O)c3ccncc3)c2O[C@H]1CN(C)S(=O)(=O)c1ccc(F)cc1,inactive
5,Cc1cc(C)nc(NS(=O)(=O)c2ccc(NC(=O)c3cccn(OCc4ccc(F)cc4)c3=O)cc2)n1,inactive
6,COc1ccc(NC(=O)N(C)C[C@H]2OCCCC[C@H](C)Oc3ccc(NC(=O)NC(C)C)cc3C(=O)N([C@@H](C)CO)C[C@@H]2C)cc1,inactive
7,C[C@@H]1CCCCO[C@@H](CN(C)S(C)(=O)=O)[C@@H](C)CN([C@@H](C)CO)C(=O)c2cc(NS(=O)(=O)c3ccc(F)cc3)ccc2O1,inactive
8,O=C(NCCCN1CCOCC1)C(=O)NC1CC1,inactive
9,COc1ccc(S(=O)(=O)N(C)C[C@H]2OCCCC[C@@H](C)Oc3ccc(NS(=O)(=O)c4cn(C)cn4)cc3C(=O)N([C@@H](C)CO)C[C@@H]2C)cc1,inactive
10,C[C@@H]1CN([C@@H](C)CO)C(=O)c2cc(NS(=O)(=O)c3ccc(Cl)cc3)ccc2O[C@@H](C)CCCCO[C@@H]1CN(C)C(=O)Nc1cccc2ccccc12,inactive
11,O=C(O)c1cc2cc(F)ccc2s1,inactive
12,C[C@H]1[C@H]([Si](C)(C)F)[C@@H](CCn2cc([C@H](O)c3ccccc3)nn2)O[C@]12C(=O)N(c1ccccc1)c1ccccc12,inactive
13,O=C(OC1Cc2c(O)cc(O)cc2OC1c1ccc(O)c(O)c1)c1cc(O)c(O)c(O)c1 (stereo unspecified),inactive
14,CO[C@H]1CN(C)C(=O)c2cc(NC(=O)NC(C)C)ccc2OC[C@H](C)N(Cc2ccc(-c3ccccn3)cc2)C[C@H]1C,inactive
15,N[C@@H](Cn1ccc(=O)c(O)c1)C(=O)O,inactive
16,COCC(=O)Nc1ccc2c(c1)C(=O)N(C)C[C@@H](OC)[C@H](C)CN(C(=O)Cc1ccccn1)[C@@H](C)CO2,inactive
17,C[C@@H]1CCCCO[C@@H](CN(C)C(=O)Nc2ccc(C(F)(F)F)cc2)[C@H](C)CN([C@@H](C)CO)C(=O)c2cc(NS(=O)(=O)c3ccc(Cl)cc3)ccc2O1,inactive
18,COc1ccc(S(=O)(=O)N(C)C[C@@H]2Oc3ccc(NC(=O)Nc4c(C)noc4C)cc3CC(=O)N([C@H](C)CO)C[C@@H]2C)cc1,inactive
19,C[C@H](CO)N1C[C@H](C)[C@H](CN(C)Cc2ccc(-c3ccccc3)cc2)Oc2ccc(NC(=O)Nc3ccc4c(c3)OCO4)cc2C1=O,inactive
20,Cc1ccc(S(=O)(=O)Nc2ccc3c(c2)C(=O)N([C@H](C)CO)C[C@H](C)[C@@H](CN(C)S(=O)(=O)c2ccc(C)cc2)OCCCC[C@@H](C)O3)cc1,inactive
21,Cc1ccc(S(=O)(=O)NCC[C@H]2CC[C@@H](NS(=O)(=O)c3ccccc3Cl)[C@@H](CO)O2)cc1,inactive
22,O=C(/C=C/c1ccc(O)c(O)c1)O[C@H]1[C@H](O)[C@@H](O)[C@H](OCCc2ccc(O)c(O)c2)O[C@@H]1CO,inactive
23,C[C@H]1CN([C@@H](C)CO)C(=O)c2cccc(NS(=O)(=O)c3cn(C)cn3)c2O[C@@H]1CN(C)C(=O)Nc1ccc(F)cc1,inactive

row,Compound,cytotoxicity call
1,C[C@H]1CN([C@@H](C)CO)C(=O)Cc2cc(NS(=O)(=O)c3ccc(Cl)cc3)ccc2O[C@H]1CN(C)C(=O)Nc1cccc2ccccc12,inactive
2,CN(C)CCC=C1c2ccccc2Sc2ccc(Cl)cc21.Cl,active
3,C[C@@H]1CCCCO[C@H](CN(C)Cc2ccc(C(F)(F)F)cc2)[C@H](C)CN([C@@H](C)CO)C(=O)c2cc(NC(=O)CCCN(C)C)ccc2O1,active
4,C[C@H]1CCCCO[C@@H](CN(C)Cc2ccncc2)[C@@H](C)CN([C@@H](C)CO)C(=O)c2cc(NC(=O)NC3CCCCC3)ccc2O1,inactive
5,O=C(C[C@@H]1CC[C@H]2[C@@H](COC[C@H](O)CN2C(=O)Nc2ccc(Cl)cc2)O1)NCCc1ccncc1,inactive
6,Cc1ccc(S(=O)(=O)Nc2ccc3c(c2)CC(=O)N([C@@H](C)CO)C[C@H](C)[C@@H](CN(C)Cc2ccc(Cl)c(Cl)c2)O3)cc1,inactive
7,Cc1ccc(S(=O)(=O)Nc2ccc3c(c2)C(=O)N([C@@H](C)CO)C[C@@H](C)[C@@H](CN(C)S(=O)(=O)c2c(C)noc2C)O3)cc1,inactive
8,C[C@@H]1CCCCO[C@H](CN(C)Cc2ccc(C(=O)Nc3ccccc3N)cc2)[C@@H](C)CN([C@H](C)CO)C(=O)c2cc(N(C)C)ccc2O1,inactive
9,CC(C)C#Cc1cnc2c(c1)C(=O)N([C@H](C)CO)C[C@H](C)[C@@H](CN(C)C(=O)c1ccc3c(c1)OCO3)O2,inactive
10,C[C@@H]1CN([C@@H](C)CO)C(=O)c2cc(NS(=O)(=O)c3cn(C)cn3)ccc2O[C@@H](C)CCCCO[C@H]1CN(C)C(=O)c1ccncc1,inactive
11,C[C@@H]1CN([C@H](C)CO)C(=O)CCCn2nncc2CO[C@@H]1CN(C)C(=O)CCCN(C)C,inactive
12,COc1ccc2cc1Oc1ccc(cc1)CC1c3cc(c(OC)cc3CCN1C)Oc1c(OC)c(OC)cc3c1C(C2)N(C)CC3 (stereo unspecified),inactive
13,C[C@@H]1CN([C@H](C)CO)C(=O)c2cc(C#Cc3cccnc3)cnc2O[C@@H]1CN(C)S(=O)(=O)c1ccccc1F,inactive
14,C[C@H]1CCCCO[C@@H](CN(C)C(=O)CCC(F)(F)F)[C@@H](C)CN([C@@H](C)CO)C(=O)c2cc(NS(=O)(=O)c3ccc(F)cc3)ccc2O1,inactive
15,Cc1ccc(S(=O)(=O)N2C[C@H](O)COC[C@H]3O[C@H](CC(=O)NCc4ccc5c(c4)OCO5)CC[C@@H]32)cc1,inactive
16,C=CC[C@@H](CC(=O)N(CCO)Cc1ccccc1)C(=O)N[C@@H](COC(=O)[C@H](CC=C)Cc1ccc(F)cc1)Cc1c[nH]c2ccccc12,active
17,C[C@@H]1CN([C@@H](C)CO)C(=O)c2cc(NS(=O)(=O)c3ccc(Cl)cc3)ccc2O[C@@H](C)CCCCO[C@H]1CN(C)S(=O)(=O)c1ccccc1,inactive
18,CS(=O)(=O)CCNCc1ccc(-c2ccc3ncnc(Nc4ccc(OCc5cccc(F)c5)c(Cl)c4)c3c2)o1 [listing 1 of 2 here],active
19,NC[C@@H](O)c1ccsc1,inactive
20,COc1ccc(NC(=O)Nc2ccc3c(c2)C(=O)N([C@H](C)CO)C[C@H](C)[C@@H](CN(C)S(=O)(=O)c2ccc(C)cc2)OCCCC[C@H](C)O3)cc1,inactive
21,COc1ccc(S(=O)(=O)N(C)C[C@@H]2Oc3ncc(C#CCN(C)C)cc3C(=O)N([C@H](C)CO)C[C@@H]2C)cc1,inactive
22,CC(C)(C)[S@](=O)N1Cc2cc(C(=O)N3CCc4ccccc4C3)nc(-c3cccc(-c4cccnc4)c3)c2[C@@H]1CCO,inactive
23,C[C@H](CO)N1C[C@H](C)[C@H](CN(C)Cc2ccncc2)Oc2ccc(NC(=O)Nc3ccc(C(F)(F)F)cc3)cc2CC1=O,active

row,Compound,cytotoxicity call
1,COc1ccc(NC(=O)Nc2ccc3c(c2)[C@@H]2C[C@H](CC(=O)N4CCN(C)CC4)O[C@@H](CO)[C@@H]2O3)cc1,inactive
2,CC(C)(O)c1ccccc1CCC(SCC1(CC(=O)[O-])CC1)c1cccc(C=Cc2ccc3ccc(Cl)cc3n2)c1.[Na+] (stereo unspecified),inactive
3,C[C@H](CO)N1C[C@H](C)[C@H](CN(C)S(=O)(=O)c2ccccc2)Oc2ccc(NC(=O)c3ccncc3)cc2C1=O,inactive
4,C[C@@H]1CN([C@H](C)CO)C(=O)c2cccc(NC(=O)Nc3ccc(F)cc3)c2O[C@@H]1CN(C)CC1CCCCC1,inactive
5,COc1ccc(NC(=O)Nc2ccc3c(c2)C(=O)N([C@H](C)CO)C[C@@H](C)[C@H](CN(C)Cc2ccc(Oc4ccccc4)cc2)O3)cc1,inactive
6,C[C@@H]1CN([C@@H](C)CO)C(=O)Cc2cc(NC(=O)Nc3ccc(C(F)(F)F)cc3)ccc2O[C@@H]1CN(C)Cc1ccccc1,active
7,COc1ccc(CN(C)C[C@H]2OCCCC[C@H](C)Oc3ccc(NC(=O)CCC(F)(F)F)cc3C(=O)N([C@H](C)CO)C[C@H]2C)cc1,active
8,COc1cc(NC(=O)Cn2cnc3c2c(=O)n(C)c(=O)n3C)cc(OC)c1OC,inactive
9,N[C@@H](C(=O)O)c1ccc(C(=O)O)c(O)c1,inactive
10,Cc1ccc(S(=O)(=O)Nc2ccc3c(c2)C(=O)N([C@H](C)CO)C[C@@H](C)[C@H](CN(C)S(=O)(=O)c2ccc(C)cc2)OCCCC[C@@H](C)O3)cc1,inactive
11,O=C(CN1CCOCC1)NCC[C@H]1CC[C@H](NS(=O)(=O)c2ccc(Cl)cc2)[C@@H](CO)O1,inactive
12,CNCC(O)c1ccc(O)c(O)c1.O=C(O)C(O)C(O)C(=O)O (stereo unspecified),active
13,CS(=O)(=O)CCNCc1ccc(-c2ccc3ncnc(Nc4ccc(OCc5cccc(F)c5)c(Cl)c4)c3c2)o1 [listing 2 of 2 here],active
14,C[C@@H]1CN([C@@H](C)CO)S(=O)(=O)c2ccc(-c3ccccc3F)cc2O[C@H]1CN(C)S(C)(=O)=O,inactive
15,COCCNCCn1cnc2c1c(=O)[nH]c(=O)n2C,inactive
16,O=C(C[C@@H]1CC[C@@H]2[C@H](COC[C@@H](O)CN2S(=O)(=O)c2ccc(Cl)cc2)O1)NCc1ccncn1,inactive
17,C[C@@H]1CCCCO[C@@H](CN(C)S(=O)(=O)c2ccc(Cl)cc2)[C@H](C)CN([C@@H](C)CO)C(=O)c2cc(NC(=O)Cc3ccccc3)ccc2O1,inactive
18,C[C@@H]1CCCCO[C@@H](CN(C)Cc2ccc(Cl)c(Cl)c2)[C@H](C)CN([C@H](C)CO)C(=O)c2cc(NS(=O)(=O)c3ccccc3)ccc2O1,active
19,Cc1ccc(S(=O)(=O)N(C)C[C@H]2OCCCC[C@@H](C)Oc3ccc(NS(=O)(=O)c4ccc(Cl)cc4)cc3C(=O)N([C@H](C)CO)C[C@@H]2C)cc1,inactive
20,C[C@@H]1CCCCO[C@H](CN(C)S(=O)(=O)c2ccc(Cl)cc2)[C@H](C)CN([C@H](C)CO)C(=O)c2cc(NS(=O)(=O)c3ccc(Cl)cc3)ccc2O1,active
21,O=C1/C(=C/c2cccs2)CCC/C1=C\c1cccs1,inactive
